The values below come from PubChem BioAssay (NCI).

Among the test systems are NCI-H23 lung; NCI-H322M lung; HOP-62 NSCLC; NCI-H460 lung; HOP-92 NSCLC; NCI-H522 lung; A549/ATCC NSCLC; 786-0 renal; COLO 205 colon; DU-145 prostate; K-562 leukemia; MALME-3M melanoma; MDA-MB-231 breast; RXF 393 renal; SF-268 CNS; SF-295 CNS; SF-539 CNS; UACC-257 melanoma; M14 melanoma; HCT-15 colon.
Common to all, as to experiment: NCI-60 one-dose screen, 48 h (100 = growth as untreated, 0 = no growth, -100 = all killed)
Holding throughout (details): 10 µM unless noted

The panel holds about 83,000 compounds, 20% with a hit somewhere; the sample as a whole holds those more often.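 For each line, cells grew in 96-well plates with the test compound present at a single concentration for 48 hours.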 A number with no mark means an inactive call. Activity calls are given as the source filed them. Rule for the calls: active = growth percent below 10; inactive = the rest.

`O=C(Nc1ccc(Cl)cc1F)c1cc(F)ccc1O`: the growth in the assay with NCI-H23 lung was 1.46% (active); in the assay with NCI-H322M lung, 8.54% (active); with HOP-62 NSCLC, -0.133% (active); in the assay with NCI-H460 lung, 4.1% (active); in the assay on HOP-92 NSCLC, -7.2% (active); with NCI-H522 lung, -25.1% (active). For the same compound, the growth in the assay on A549/ATCC NSCLC is 7.57% (active); in the assay on 786-0 renal, 3.03% (active); in the assay on COLO 205 colon it was -1.76% (active); in the assay on DU-145 prostate, 16.3%; in the assay on K-562 leukemia, 5.39% (active); in the assay with MALME-3M melanoma, -21.5% (active). The growth is -18.1% (active) in the assay on MDA-MB-231 breast; 9.69% (active) in the assay with RXF 393 renal; 13.4% in the assay on SF-268 CNS; -56.2% (active) in the assay on SF-295 CNS; 4.32% (active) with SF-539 CNS; -17.3% (active) in the assay on UACC-257 melanoma. Also, the growth is 2.92% (active) with M14 melanoma and 3.11% (active) with HCT-15 colon.

Take `c1ccc(-c2ccc(-c3nc4ccccc4[nH]3)cc2)cc1`: the growth in the assay with NCI-H23 lung was 94%; with NCI-H322M lung it was 98.9%; in the assay with HOP-62 NSCLC, 80.5%; in the assay with NCI-H460 lung, 95.6%; in the assay with HOP-92 NSCLC it was 69.7%; with NCI-H522 lung, 94.3%. Moreover, the growth in the assay on A549/ATCC NSCLC is 91.8%; in the assay with 786-0 renal it was 88%; in the assay on COLO 205 colon, 102%; in the assay with DU-145 prostate it was 95.2%; with K-562 leukemia it was 7.32% (active); in the assay with MALME-3M melanoma it was 92.4%. The growth is 64.3% in the assay with MDA-MB-231 breast; 92.1% with RXF 393 renal; 77.8% in the assay on SF-268 CNS; 101% in the assay with SF-295 CNS; 99% in the assay with SF-539 CNS; 98% in the assay with UACC-257 melanoma. Further, the growth in the assay with M14 melanoma was 93.8%; in the assay on HCT-15 colon, 78.5%.

`COc1nccc2cc3c(=O)n4c(cc5ccccc54)c(=O)n3c12`: the growth is 89.8% in the assay on NCI-H23 lung; 86.3% with NCI-H322M lung; 82.3% in the assay on HOP-62 NSCLC; 103% with NCI-H460 lung; 118% with HOP-92 NSCLC; 93.7% with NCI-H522 lung. For the same compound, the growth with A549/ATCC NSCLC was 104%; in the assay with 786-0 renal it was 102%; with COLO 205 colon, 102%; with DU-145 prostate, 111%; in the assay on K-562 leukemia, 91.9%; in the assay with MALME-3M melanoma it was 85.7%. The growth in the assay with MDA-MB-231 breast was 90.3%; with RXF 393 renal, 112%; with SF-268 CNS it was 101%; in the assay on SF-295 CNS it was 106%; in the assay on SF-539 CNS, 104%; in the assay with UACC-257 melanoma, 114%. The growth in the assay with M14 melanoma was 97.2%; with HCT-15 colon, 91.4%.

On to `O=C(NC1CCN(Cc2ccccc2)CC1)c1cc2nc(-c3ccc(Cl)s3)cc(C(F)(F)F)n2n1`, for which the growth is 90.8% with NCI-H23 lung; 113% with NCI-H322M lung; 70.7% with HOP-62 NSCLC; 26.6% with NCI-H460 lung; 51.9% in the assay on HOP-92 NSCLC; -31.9% (active) in the assay on NCI-H522 lung. Besides, the growth with A549/ATCC NSCLC was 81.9%; in the assay on 786-0 renal, 102%; in the assay on COLO 205 colon, -48.6% (active); in the assay with DU-145 prostate, 83.3%; in the assay on K-562 leukemia, 5.49% (active); in the assay on MALME-3M melanoma it was -84.1% (active). Moreover, the growth was 57.1% in the assay on MDA-MB-231 breast; 94.8% in the assay with RXF 393 renal; 66.7% with SF-268 CNS; -68.6% (active) with SF-295 CNS; 2.96% (active) with SF-539 CNS; -65.5% (active) in the assay with UACC-257 melanoma. In addition, the results for the growth with M14 melanoma and in the assay with HCT-15 colon were 48.7% and 94.7%, respectively.

As for `Nc1nonc1-n1nncc1-c1cccnc1`, the growth in the assay with NCI-H23 lung is 102%; with NCI-H322M lung, 101%; with HOP-62 NSCLC it was 110%; with NCI-H460 lung, 111%; with HOP-92 NSCLC it was 99.8%; with NCI-H522 lung, 112%. Besides, the growth was 94.7% in the assay on A549/ATCC NSCLC; 104% in the assay on 786-0 renal; 114% with COLO 205 colon; 112% in the assay with DU-145 prostate; 105% in the assay on K-562 leukemia; 96.1% with MALME-3M melanoma. The growth with MDA-MB-231 breast was 111%; in the assay with RXF 393 renal, 115%; in the assay on SF-268 CNS it was 106%; in the assay with SF-295 CNS, 98.2%; with SF-539 CNS it was 102%; with UACC-257 melanoma it was 112%. In addition, the growth in the assay on M14 melanoma was 104%; in the assay on HCT-15 colon it was 101%.

As for `Cc1cc(OC(=O)c2ccc([N+](=O)[O-])cc2)nc2[nH]c(=O)sc12`, the growth in the assay with NCI-H23 lung was 103%; with NCI-H322M lung it was 110%; with HOP-62 NSCLC, 111%; with NCI-H460 lung, 105%; with HOP-92 NSCLC it was 105%; with NCI-H522 lung it was 96.8%. In addition, the growth in the assay on A549/ATCC NSCLC is 103%; with 786-0 renal it was 104%; in the assay with COLO 205 colon, 116%; with DU-145 prostate, 111%; in the assay on K-562 leukemia, 102%; in the assay with MALME-3M melanoma, 107%. The growth in the assay on MDA-MB-231 breast was 103%; in the assay on RXF 393 renal, 108%; with SF-268 CNS, 97.5%; in the assay on SF-295 CNS, 103%; in the assay with SF-539 CNS, 98.5%; in the assay on UACC-257 melanoma it was 104%. For the same compound, the results for the growth in the assay with M14 melanoma and in the assay on HCT-15 colon were 102% and 103%, respectively.

In the case of `CCOC(=O)C1(C(=O)OCC)N=C(c2ccccc2)C=C1c1ccccc1`, the growth is 86.4% with NCI-H23 lung; 103% in the assay on NCI-H322M lung; 105% with HOP-62 NSCLC; 104% in the assay on NCI-H460 lung; 66.5% in the assay with HOP-92 NSCLC; 64.4% in the assay with NCI-H522 lung. Further, the growth in the assay on A549/ATCC NSCLC was 86.7%; in the assay with 786-0 renal, 96%; in the assay with COLO 205 colon it was 99.9%; with DU-145 prostate it was 106%; in the assay on K-562 leukemia, 65.2%; with MALME-3M melanoma, 86.4%. The growth is 96.3% in the assay with MDA-MB-231 breast; 74.9% in the assay on RXF 393 renal; 92.6% in the assay on SF-268 CNS; 84.9% in the assay on SF-295 CNS; 94% in the assay on SF-539 CNS; 92.1% with UACC-257 melanoma. Also, the growth in the assay on M14 melanoma was 90.5%; with HCT-15 colon it was 96.5%.

`CCOC(=O)c1cc2c(n1Cc1cc(OC)cc(OC)c1)-c1oncc1CCC2`: the growth in the assay on NCI-H23 lung was 23.7%; in the assay on NCI-H322M lung, 28%; in the assay on HOP-62 NSCLC it was 50.4%; in the assay on NCI-H460 lung, 6.91% (active); with HOP-92 NSCLC, 57.5%; with NCI-H522 lung, -19.1% (active). The growth with A549/ATCC NSCLC was 26.6%; in the assay with 786-0 renal, 41.9%; in the assay with COLO 205 colon it was -54.8% (active); with DU-145 prostate, 15.6%; in the assay on K-562 leukemia it was 7.66% (active); in the assay on MALME-3M melanoma, 8.25% (active). Also, the growth with MDA-MB-231 breast was 15.5%; with RXF 393 renal it was 18.6%; in the assay on SF-268 CNS, 33.5%; with SF-295 CNS, -16.6% (active); in the assay on SF-539 CNS, 2.3% (active); in the assay on UACC-257 melanoma, 52.9%. Moreover, the results for the growth in the assay on M14 melanoma and with HCT-15 colon were 25.3% and 24.2%, respectively.
